The campaign covered roughly 200,000 compounds. About 5,100 (2.5%) were called active.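 How the source made its calls: active means activation above the screen-wide mean activation plus 3 SD (cut at about 130% in these data); inactive means the rest.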 Many of the other results were omitted from the sample, so actives are more common in it than they were.
Experiment: potentiators of IFN-gamma driven STAT1 reporter – cell-based, HTS, luciferase reporter, primary screen (AID 932);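 further: raw ratio to IFN-gamma control signal so 100% means no change and 0% no light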
Conditions: NIH 3T3 STAT1-luciferase reporter, luminescence, at 5.5 µM, stronger effect = higher value, 100% = IFN-gamma alone, no compound

| Structure (SMILES) | activation (% of control) |
| --- | --- |
| CN(c1ccc(C(=O)NCc2ccccn2)cc1)S(C)(=O)=O | 106% (inactive) |
| O=C(NCCc1c[nH]c2ccccc12)C(=O)NCC1CCCO1 (stereo not given) | 109% (inactive) |
| Cc1cccc(NC(=O)Nc2ccc3c(c2)OCO3)n1 | 168% (active) |
| CCC(=O)Nc1cccc(NC(=O)c2cccnc2)c1 | 98.6% (inactive) |
| CCOC(=O)C1CCCN(C(=O)COc2ccc(N(C)S(=O)(=O)c3ccc(C)cc3)cc2)C1 (stereo not given) | 102% (inactive) |
| Oc1oc(-c2ccccc2Br)nc1/C=N/c1ccccn1 | 131% (active) |
| Cc1cc(/C=N/NC(=O)c2cccnc2)c(C)n1CC(C)C | 139% (active) |
| Cc1ccc2nc(-c3ccc(NC(=O)c4cccnc4)cc3)oc2c1 | 93.8% (inactive) |
| Nc1nc(SCC(=O)NCCN2CCOCC2)nc2sc3c(c12)CCC3 | 99.3% (inactive) |
| O=S(=O)(ON(c1ccccc1)S(=O)(=O)c1ccccc1)c1ccccc1 | 105% (inactive) |
| COc1ccc(/C(N)=N/OC(=O)Oc2ccccc2)cc1 | 98.3% (inactive) |
| CC(C)OC(=O)Cn1nc(C(F)(F)F)c2c1CCCC2 | 96.5% (inactive) |
| COc1ccc(OCC(=O)NNC(=O)c2cccc(C)c2)cc1 | 103% (inactive) |
| Cc1cccc(C)c1NC(=O)C(c1ccccc1)N1CC(=O)Nc2ccccc21 (stereo not given) | 94.6% (inactive) |
| CSCC(NS(=O)(=O)c1ccc(C)cc1)C(=O)O (stereo not given) | 105% (inactive) |
| Cc1ccc2cc3cc(C(=O)N4CCCCCC4)oc3nc2c1 | 169% (active) |
| COc1ccc(Br)cc1CN(C)CC(=O)Nc1cc(Cl)cc(Cl)c1 | 105% (inactive) |
| CCCCNC(=O)Nc1c(C)cc(SC#N)cc1C | 97.9% (inactive) |
| CCS(=O)(=O)Nc1cccc(-c2cc(-c3ccccc3)c3cc(C)ccc3n2)c1 | 96.5% (inactive) |
| O=C(O)Cc1ccc(NC(=O)c2cccs2)cc1 | 89.8% (inactive) |
| CC(=O)c1cccc(CN2CCC(CO)(Cc3ccccc3)CC2)c1 | 96% (inactive) |
| COc1ccc(CCNC(=O)CN(c2ccccc2)S(C)(=O)=O)cc1 | 98% (inactive) |
| Cc1cccc(S(=O)(=O)CC(=O)Nc2nc(-c3ccccc3)cs2)c1 | 105% (inactive) |
| N/C(=N\OC(=O)Cc1ccc([N+](=O)[O-])cc1)c1ccccn1 | 139% (active) |
| O=C(Nc1nnc(CCc2ccccc2)s1)C1CCCO1 (stereo not given) | 109% (inactive) |

| Structure (SMILES) | activation (% of control) |
| --- | --- |
| COC(=O)c1sc(NC(=O)c2ccc(OC)cc2OC)nc1C | 75.1% (inactive) |
| CN(CCOc1ccc(Br)cc1)CC(=O)Nc1cccc(S(=O)(=O)NC2=NCCC2)c1 | 97.5% (inactive) |
| COc1cc(/C=N/O)ccc1OCc1ccc([N+](=O)[O-])cc1 | 206% (active) |
| COc1ccc(NC(=O)Nc2ccc3nsnc3c2)cc1 | 146% (active) |
| CCc1nc(C)cn1S(=O)(=O)c1cc([N+](=O)[O-])ccc1Cl | 87.5% (inactive) |
| COc1ccc2c(c1)CCc1c(C(=O)Nc3c(C)n(C)n(-c4ccccc4)c3=O)noc1-2 | 106% (inactive) |
| Cc1nc(N)c(Br)c(C)c1Br | 96.7% (inactive) |
| CSc1ccc(/C=N\NC(=O)COc2ccc(Cl)cc2Br)cc1 | 103% (inactive) |
| CC(C)(C)C(=O)c1cnc(Nc2ccccc2)s1 | 156% (active) |
| O=c1c(-c2ccccc2)coc2cc(O)ccc12 | 137% (active) |
| CCOC(=O)c1cc(-c2ccc(F)cc2)n(CC(=O)NCc2ccccn2)c1C | 96.2% (inactive) |
| CC(C)(C)C1CCC(=NNC(=O)c2ccc(Br)o2)CC1 (stereo not given) | 121% (inactive) |
| COc1ccc(-c2nc(-c3ccccc3)no2)c(OC)c1 | 43.8% (inactive) |
| CCn1cc(CN2CCCC(CNS(=O)(=O)Cc3ccccc3)C2)cn1 (stereo not given) | 89.7% (inactive) |
| O=C(Nc1cccc(O)c1)c1ccc(C(=O)c2ccccc2)o1 | 113% (inactive) |
| S=C(Nc1ccc(Br)cc1Cl)NC1CCN(Cc2ccccc2)CC1 | 100% (inactive) |
| CC(C)(C)NC(=O)NC(=O)COC(=O)C1(C)CC1(Cl)Cl (stereo not given) | 104% (inactive) |
| CC(C)C(c1nnnn1C(C)(C)C)N1CCN(Cc2cccnc2)CC1 (stereo not given) | 98.8% (inactive) |
| CN(Cc1cccc2ncccc12)C(=O)CC1C(=O)NCCN1Cc1ccc(F)cc1 (stereo not given) | 98.1% (inactive) |
| c1ccc2c(c1)CSc1sccc1C2=C1CCNCC1 | 98.4% (inactive) |
| COc1ccc(CS(=O)/C(Cl)=C(/Cl)C(=O)Nc2ccc(OC)nc2)cc1 (stereo not given) | 279% (active) |
| CCOc1ccc2nc(NCCNS(=O)(=O)c3ccccc3)c(C#N)cc2c1 | 102% (inactive) |
| COc1ccc(OC)c2[nH]c(=O)c(CCNC(=O)C(=O)c3c[nH]c4ccccc34)cc12 | 95.3% (inactive) |
| COc1cccc(NCCC(=O)c2cccc([N+](=O)[O-])c2)c1 | 116% (inactive) |
| CN(C)/C=C(/C(=O)c1ccc(F)cc1)S(=O)(=O)c1ccc(F)cc1 | 106% (inactive) |
